Assay results: PubChem BioAssay (EPA / NIEHS)
Active and inactive are the calls of the source. The calls were made as follows: active = hit-call score of the fitted dose curve at least 0.9, where 1 is the maximum; inactive = score below 0.9.

assay: IUF_NPC2a_radial_glia_migration_72hr: Leibniz Research Institute for Environmental Medicine (IUF) 72-hour Neural Progenitor Cell Migration Assay for Radial Glia Migration (NPC2a) (AID 2284299)
Procedure, shortened: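 Spheres of human primary neural progenitors migrate on poly-D-lysine/laminin under compound exposure at 37C, 5% CO2. The 72 h radial glia migration distance comes from brightfield images, measured manually.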

Structure (SMILES)	outcome	AC50
C[n+]1ccc(-c2cc[n+](C)cc2)cc1	inactive	–
C/C(=C/C=C/[C@@H](C)C(=O)O)[C@H]1CN[C@H](C(=O)O)[C@H]1CC(=O)O	inactive	–
CP(=O)(O)CCC(N)C(=O)O (configuration not stated)	inactive	–
[O-][Cl+3]([O-])([O-])O	inactive	–
CCOP(=S)(OCC)SCS(=O)C(C)(C)C (configuration not stated)	inactive	–
C[n+]1ccc(-c2ccccc2)cc1	inactive	–
Cn1nc(C(F)(F)F)c(CS(=O)(=O)C2=NOC(C)(C)C2)c1OC(F)F	inactive	–
CC1(C)C(C=C(Cl)c2ccc(Cl)cc2)C1C(=O)OC(C#N)c1ccc(F)c(Oc2ccccc2)c1 (configuration not stated)	inactive	–
CCOP(=O)(Oc1cnc(C(C)(C)C)nc1)OC(C)C (configuration not stated)	inactive	–
CC1(C)[C@H](C=C(Cl)Cl)[C@H]1C(=O)OCc1c(F)c(F)cc(F)c1F	inactive	–
CC(=O)[O-].CC(=O)[O-].O.O.O.[Pb+2]	inactive	–
CC1(C)C(C=C(Cl)Cl)C1C(=O)O[C@H](C#N)c1cccc(Oc2ccccc2)c1 (some centres not stated)	inactive	–
CCOP(=O)(OCC)OC(Cl)C(Cl)(Cl)Cl (configuration not stated)	inactive	–
CCOP(=O)(OCC)SCSC(C)(C)C	inactive	–
CC1(C)[C@@H](C=C(Cl)Cl)[C@@H]1C(=O)O[C@@H](C#N)c1ccc(F)c(Oc2ccccc2)c1	inactive	–
COP(=O)(OC)SCN1C(=O)c2ccccc2C1=O	inactive	–
CC(=O)[O-].[Tl+]	–	62.7 µM (active)
